About 83,000 compounds went through this panel and 20% of them were active in at least one assay; those are over-represented in the sample as a whole.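 Percent growth is the endpoint: 0 to 100 indicates growth inhibition (40 means 60% inhibition), 0 means no net growth, and negative values indicate cell death.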 Calls of active or inactive are those of the source. Rule for the calls: active = growth percent below 10; inactive = the rest.
Each compound was assayed on HL-60(TB) leukemia (assay: NCI-60 one-dose screen, 48 h (100 = growth as untreated, 0 = no growth, -100 = all killed)). Details: 10 µM unless noted.

SMILES	growth
C[C@]12CC[C@@H]3c4cc(OC(F)F)c(OS(N)(=O)=O)cc4CC[C@H]3[C@@H]1CC[C@@H]2O	1.17% (active)
CCN(CC)CCOc1nc2ccccc2c2c1-c1ccc(OC)cc1C2=O	9.1% (active)
CCCCc1c(CCC)c(=N)c2ccccc2n1C	77% (inactive)
COCCNC(=O)Nc1ccc2nc(-c3cccs3)c(-c3cccs3)nc2c1	81.5% (inactive)
COc1cccc(/C=C/C(=O)c2sc(Nc3ccc(O)cc3)nc2C)c1	78.8% (inactive)
CC(=O)CC(c1cccs1)c1c(-c2ccccc2)[nH]c2ccccc12 (stereo unspecified)	99.8% (inactive)

Reference: PubChem BioAssay (NCI)
